Assay results published in PubChem BioAssay (Tox21).
Where “and” joins values, the source holds several entries; their conditions need not be identical. Identical values can stand only once. Results filed as inconclusive are left out. Unmarked numbers belong to inactive results. Calls of active or inactive are those of the source. The call rests on the fitted dose curve; in most records, active means well fitted inhibition curve with a large enough effect in the repeat runs; inconclusive means weak or mixed curves; inactive means no such curve, though single readings can be large or run the other way.
On the % scale 0 is the no-effect control and ±100 the full control effect; potency means the concentration at half of the fitted maximal effect.

Each molecule was assayed against Cytochrome P450 2C9 (Homo sapiens) (UniProt P11712) (assay: Cytochrome P450 Family 2 Subfamily C Member 9 (CYP2C9) small molecule antagonists: luciferase reporter qHTS assay (AID 1671198; further: nearly all actives have a fitted effect of over 50% in size)). Conditions: P450-Glo CYP2C9 enzyme assay, luciferin luminescence; series mostly up to 115 µM; activity change, negative = inhibition: at the top concentration.
Chain of Cytochrome P450 2C9 (Homo sapiens) (P11712 whole entry, looked up): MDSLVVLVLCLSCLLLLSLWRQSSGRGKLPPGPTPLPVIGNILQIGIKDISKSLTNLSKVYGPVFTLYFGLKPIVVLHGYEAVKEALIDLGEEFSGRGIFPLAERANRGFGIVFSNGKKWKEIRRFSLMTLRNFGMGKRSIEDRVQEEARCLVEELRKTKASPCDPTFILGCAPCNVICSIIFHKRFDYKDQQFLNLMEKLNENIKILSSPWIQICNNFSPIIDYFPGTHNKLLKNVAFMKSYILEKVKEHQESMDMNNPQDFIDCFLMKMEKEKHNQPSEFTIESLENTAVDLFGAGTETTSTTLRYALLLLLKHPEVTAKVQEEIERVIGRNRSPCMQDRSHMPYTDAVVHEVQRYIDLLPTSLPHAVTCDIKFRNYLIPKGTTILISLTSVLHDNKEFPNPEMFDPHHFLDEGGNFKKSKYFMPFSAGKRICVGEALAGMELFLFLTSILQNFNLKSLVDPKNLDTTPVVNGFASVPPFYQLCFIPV
Description: U.S. Tox21 Program National Center for Advancing Translational Sciences [NCATS] U.S. Environmental Protection Agency [EPA] National Institutes of Environmental Health Sciences [NIEHS] National Toxicology Program [NTP] U.S. Food and Drug Administration [FDA] Tox21 Assay Overview: Cytochrome P450 (CYP) enzymes are membrane-bound hemeproteins that play a key role in metabolism of drugs and xenobiotics. Evaluation of the effect of chemicals on CYP isozymes is useful to minimize the adverse drug reactions and toxicities in drug development process. Tox21 chemicals were tested for their effect on CYP enzyme activities by using P450-Glo (TM) screening systems (Promega Corporation, Madison, WI). These systems provide a luminescent method containing proluciferin substrates and are converted to luciferin products by CYP isozymes. The luciferin products formed are detected with a luciferin detection reagent, and the amount of light produced is proportional to CYP activity. P450-Glo (TM) CYP2C9 screening system (Catalog. No. V9790) was used to detect the compounds that interfere in CYP2C9 activity.
Tox21 Assay Protocol Summary: Two ul of enzyme-substrate mix was dispensed into medium binding white/solid 1536-well plates (Greiner Bio-One North America Inc., Monroe, NC) using a BioRaptr Flying Reagent Dispenser (FRD, Beckman Coulter, Brea, CA). […] The assay plates were incubated at room temperature for 10 min. Then 2 ul of NADPH regeneration solution was added to each well of the assay plates using an FRD and incubated at 37C for 1 h. The reaction was stopped by adding 4 ul of detection reagent using an FRD and after 20 min incubation at room temperature the luminescence signal was measured using a ViewLux plate reader (Perkin Elmer, Shelton, CT). Data were expressed as relative luminescence units.
For O=P(Cl)(Cl)Cl, the “activity change, negative = inhibition” value was -4.26%. For O=[N+]([O-])C(Br)Br, the “activity change, negative = inhibition” value was -13.2%. N#CC(C#N)=NNc1cccc(Cl)c1 was tested, and the Potency was 8.94 µM (active). For O=NN(CCO)CCO, the “activity change, negative = inhibition” value was -14.1%. With ClC1=C(Cl)[C@]2(Cl)[C@H]3[C@H]([C@@H]4C=C[C@H]3C4)[C@@]1(Cl)C2(Cl)Cl the “activity change, negative = inhibition” value was -16.1%. In the case of O=S(=O)(NS(=O)(=O)C(F)(F)F)C(F)(F)F, the Potency is reported as 6.31 µM (active). In the case of FC(F)C(F)(F)OCC(Cn1cncn1)c1ccc(Cl)cc1Cl (stereo not given), the Potency is reported as 1.77 µM (active). Nc1nc(N)nc(Cl)n1 was tested, and the “activity change, negative = inhibition” value was -15.4%. In the case of O=C(N[C@H]1N=C(c2ccccc2F)c2cccc3c2N(CC3)C1=O)c1cc2ccccc2[nH]1, the Potency is reported as 7.76 µM (active). With Clc1ccc(C(Cl)(Cl)Cl)cc1Cl the “activity change, negative = inhibition” value was -19.2%. Cc1ccc2cc3c(ccc4ccccc43)c3c2c1CC3 was tested, and the Potency was 5.65 µM (active). In the case of COP(=S)(NC(C)C)Oc1ccc(C)cc1[N+](=O)[O-] (stereo not given), the Potency is reported as 2.52 µM (active). N#Cc1ccc(N(CC(N)=O)CC(F)(F)F)cc1C(F)(F)F was tested, and the Potency was 35.6 µM (active). O=S1OCC2C(CO1)C1(Cl)C(Cl)=C(Cl)C2(Cl)C1(Cl)Cl (stereo not given) was tested, and the Potency was 35.6 µM (active) and 31.7 µM (active). COc1cnc(OC)n2nc(NS(=O)(=O)c3c(OCC(F)F)cccc3C(F)(F)F)nc12 was tested, and the Potency was 35.6 µM (active). CCCCC(CC)COC(=O)c1ccccc1C(=O)OCC(CC)CCCC (stereo not given) was tested, and the Potency was 9.47 µM (active). C[C@]12Cc3cn[nH]c3C[C@@H]1CC[C@@H]1[C@@H]2CC[C@@]2(C)[C@H]1CC[C@]2(C)O was tested, and the Potency was 0.977 µM (active). For CNC(=O)O/N=C(\C)C(C)S(C)(=O)=O (stereo not given), the “activity change, negative = inhibition” value was -9.59% [at 1.09 mM]. With Cc1ccccc1OP(=O)(Oc1ccccc1C)Oc1ccccc1C the Potency was 5.66 µM (active). O=C1C2(Cl)C3(Cl)C4(Cl)C(Cl)(Cl)C5(Cl)C3(Cl)C1(Cl)C5(Cl)C24Cl (stereo not given) was tested, and the Potency was 5.55 µM (active) and 6.06 µM (active). In the case of Nc1ccc(N=Nc2ccccc2)cc1, the Potency is reported as 12.6 µM (active). In the case of CCCCCCCc1ccc(O)cc1, the Potency is reported as 35.6 µM (active). In the case of CCOP(=O)(Sc1ccccc1)Sc1ccccc1, the Potency is reported as 28.3 µM (active). For CN1C(=O)[C@@H](NC(=O)c2cc3ccccc3[nH]2)N=C(c2ccccc2)c2ccccc21, the Potency was 4.9 µM (active). With O=c1[nH]c(Cl)c(Cl)cc1Cl the Potency was 39.9 µM (active). For O=[N+]([O-])c1ccc(Cl)c(Cl)c1Cl, the “activity change, negative = inhibition” value was -5.24%. In the case of CCCCCCCCCCCCCCn1cc[n+](C)c1, the Potency is reported as 11.3 µM (active). With C[C@H]1[C@H](c2ccc(Cl)cc2)SC(=O)N1C(=O)NC1CCCCC1 the Potency was 10 µM (active). With CC(=O)[O][Sn]([c]1ccccc1)([c]1ccccc1)[c]1ccccc1 the Potency was 0.894 µM (active). c1ccc2nc(N3CCNCC3)ccc2c1 was tested, and the “activity change, negative = inhibition” value was 0.594% [at 53 µM]. With CC1(C)[C@H](/C=C2\CCSC2=O)[C@@H]1C(=O)OCc1coc(Cc2ccccc2)c1 the Potency was 1.26 µM (active). With CCC(C)Nc1c([N+](=O)[O-])cc(C(C)(C)C)cc1[N+](=O)[O-] (stereo not given) the Potency was 35.6 µM (active). With CN1CCc2cc3c(cc2C1O)OCO3 (stereo not given) the “activity change, negative = inhibition” value was -13.8%. In the case of CC(C)(C)c1ccc(OP(=O)(Oc2ccccc2)Oc2ccccc2)cc1, the Potency is reported as 5.06 µM (active). O=C(NC(=O)c1c(F)cccc1F)Nc1ccc(Oc2ccc(C(F)(F)F)cc2Cl)cc1F was tested, and the Potency was 25.2 µM (active). In the case of O=C1C(Cl)=C(Cl)C(=O)C(Cl)=C1Cl, the Potency is reported as 5.01 µM (active) and 8.94 µM (active). With CCOP(=O)(OCC)Oc1nc(Cl)c(Cl)cc1Cl the Potency was 35.4 µM (active). For C=CCBr, the “activity change, negative = inhibition” value was -4.25%. Nc1ccccc1-c1ccccc1 was tested, and the Potency was 31.5 µM (active). With CN1CCc2cc(Cl)c(O)cc2[C@H]2c3ccccc3CC[C@@H]21 the “activity change, negative = inhibition” value was -10.3% [at 53 µM].
